Shown are actives, neighbours in structure and some others; about 3.2% of the full set was active somewhere.
AmpC detergent = inhibitors of E. coli AmpC beta-lactamase with detergent | AmpC hydrolysis of nitrocefin, absorbance 480 nm, 0.01% Triton | Potency, µM (doses to about 114 µM), for inactives: top-dose activity change, negative = inhibition, most hits filed as inhibitors | 0.041% of 370,000 active | AID 485294;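 note: 0% = no-compound wells and -100% = no-enzyme wells; nearly all actives have a fitted effect of over 25% in size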
Target sequence (P00811 whole entry, looked up): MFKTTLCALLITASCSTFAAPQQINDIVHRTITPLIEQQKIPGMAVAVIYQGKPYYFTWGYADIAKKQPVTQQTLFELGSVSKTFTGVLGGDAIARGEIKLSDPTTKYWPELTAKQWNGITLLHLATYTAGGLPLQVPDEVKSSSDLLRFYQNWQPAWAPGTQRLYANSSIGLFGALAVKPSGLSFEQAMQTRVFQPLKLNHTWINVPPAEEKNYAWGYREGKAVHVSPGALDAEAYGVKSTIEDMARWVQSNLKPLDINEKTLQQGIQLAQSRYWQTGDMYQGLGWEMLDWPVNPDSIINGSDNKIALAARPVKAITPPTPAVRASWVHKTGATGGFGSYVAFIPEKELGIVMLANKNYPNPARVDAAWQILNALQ
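AmpC (5.3 nM in the dispensed reagent) in 20 mM phosphate pH 7.0 with 0.01% (detergent screen) or 0.0001% Triton X-100 was preincubated with compounds for 15 min at room temperature. Nitrocefin was then added from an 800 uM solution, and hydrolysis was followed at 480 nm.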
AmpC no deterg = AmpC beta-lactamase inhibition without detergent; P00811; AmpC nitrocefin hydrolysis, absorbance 480 nm, 0.0001% Triton; Potency, µM (highest dose often 57.1 µM), for inactives: top-dose activity change, negative = inhibition, usual class: inhibitors; 0.52% of 330,000 active; AID 485341;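 note: plate controls were no compound for no effect and no enzyme for full effect; nearly all actives have a fitted effect of over 20% in size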
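20 mM phosphate pH 7.0 + 0.01% (detergent screen) or 0.0001% Triton X-100; 5.3 nM AmpC reagent; cpd preinc 15 min RT; nitrocefin (800 uM stock) to start; A480 q20 s × 4 min; Activity was normalised to no-enzyme and no-compound control wells.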
Sm TGR block = inhibitors of Schistosoma mansoni thioredoxin glutathione reductase; Potency, µM (highest dose often 114 µM), without a hit: top-dose activity change, negative = inhibition, most hits filed as inhibitors; 3% of 360,000 active; purified TGR, DTNB reduction, TNB absorbance 405 nm; Q962Y6; AID 485364; note: nearly all actives have a fitted effect of over 60% in size
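First, TGR (20 nM dispensed) and NADPH were mixed with compound. Second, a 15 min room-temperature incubation followed. Third, further NADPH and then DTNB were added to start the reaction. Finally, TNB absorbance was monitored kinetically.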
AMA1 RON2 block = inhibitors of Plasmodium falciparum AMA1-RON2 interaction. AID 720542. Potency, µM (titrated, usually from 58.2 µM), for inactives: top-dose activity change, negative = inhibition, hits mostly inhibitors. 0.2% of 360,000 active. AlphaScreen AMA1-biotinylated RON2 peptide binding;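 note: 0% = vehicle wells and -100% = peptide control; nearly all actives have a fitted effect of over 45% in size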
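AMA1 (3D7) with his tag at 25 nM final met compounds first, then biotinylated RON2 peptide at 25 nM; detection used donor plus acceptor beads, 10 µg/mL apiece, read by AlphaScreen after 30 min at room temperature.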
RE007 growth inh = less growth of the S. pombe RE007 Vpr strain | S. pombe RE007 Vpr strain, BacTiter-Glo ATP luminescence, 24 h | Potency, µM (doses to about 92.2 µM), without a hit: top-dose activity change, negative = less growth, most hits filed as inhibitors | 0.21% of 360,000 active | AID 651644; active = well fitted falling curve with a large enough effect; inconclusive = small, poorly fitted or top-dose-only effect; inactive = no such curve, though single readings can be large or run the other way; note: nearly all actives have a fitted effect of over 50% in size
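Fission yeast strain RE007, carrying one chromosomally integrated HIV-1 vpr copy, was seeded at OD 0.01 in PMG+AL medium with 23 nL pinned compound. After 24 h at 30 °C and 99% humidity, viability was read by BacTiter-Glo luminescence.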
Numbers without * were called inactive; ? = inconclusive; nt = no result given; [ ] = remark or other dose. Unless noted, calls come from the whole dose curve; as a rule, active = well fitted curve in the direction sought with a large enough effect; inconclusive = small, poorly fitted or top-dose-only effect, or another doubt; inactive = no such curve, though single readings can be large; an effect the other way counts as inactive or inconclusive. Unless noted, % is set by controls: 0 for no effect and ±100 for the full control effect; potency is the fitted concentration of half-maximal effect.

SMILES | AmpC detergent | AmpC no deterg | Sm TGR block | AMA1 RON2 block | RE007 growth inh
CC(C)Sc1nc(SCC(=O)NCc2ccco2)c2c3c(sc2n1)COC(C)(C)C3 | -13% | 21% | 28µM* | -13% | 12%
O=C(OCn1ncc(Br)c(Br)c1=O)c1ccccc1Cl | -2% | -34% | 1.3µM* | -8% | 6.3µM*
CCOC(=O)C1CCN(C(=O)Cn2nc(C)n3c(cc4sccc43)c2=O)CC1 | 13% | nt | 11% | nt | nt
COc1ccc(-c2nc(CS(=O)CC(=O)NC3CCC(C)CC3)c(C)o2)cc1OC (centres undefined) | 3% | 131% | 35µM* | -10% | -2%
CC(C)(C)c1ccc(/C=C/C(=O)c2ccc(NC3=NCCCS3)cc2)cc1 | -3% | 49% | 2% | -6% | ?
CCN(Cc1ccccc1)C(=O)Cn1c(=O)oc2cc(S(=O)(=O)N3CCCCCC3)ccc21 | 16% | nt | -4% | nt | nt
COc1ccc(-c2nc3cc(C(C)C)ccc3o2)cc1NC(=O)c1ccc(C)c(Cl)c1 | 19% | nt | 22% | nt | nt
CCOc1ccc(N2C(=O)NC(=O)/C(=C/c3cnc(SC)nc3)C2=O)cc1 | 2% | -29% | 8.9µM* | 5% | -14%
COC(=O)N1C(=O)[C@](CC(C)C)(c2ccccc2)N1C(=O)OC | -12% | 1% | 7.9µM* | -5% | 2%
Cc1ccc(NC(=O)C(=O)NCc2ccc(Cl)cc2)cc1 | 9% | nt | 19% | nt | nt
O=C1NCCN(Cc2ccc(Cl)c(F)c2)C1CC(=O)N1CCc2ccccc2C1 (centres undefined) | -3% | 61% | 20µM* | -2% | -19%
COc1ccc(CN2C[C@H]3CCCN3c3cc(Br)ccc3S2(=O)=O)cc1 | nt | 20µM* | nt | 2% | 10%
O=C(O)c1cccc(Cn2c(Cl)c(/C=N/NC(=O)c3cccc(O)c3)sc2=O)c1 | 4% | -29% | 9% | 23% | -5%
O=C(c1ccc2c(c1)N(Cc1ccc(F)cc1)C(=O)c1ccccc1S2(=O)=O)N1CCC(Cc2ccccc2)CC1 | 23% | nt | 10% | nt | nt
Oc1cccc(C2c3[nH]c4ccccc4c3CCN2Cc2ccoc2)c1 (centres undefined) | -9% | -45% | 18µM* | -7% | -1%
CCOc1ccc(NC(=O)C(C)Sc2nnc(C)n2C)cc1 (centres undefined) | ? | 3.5µM* | -2% | -1% | 6%
COc1ccc(C(=O)Nc2nnc(S(=O)(=O)N(C)c3ccc(Cl)cc3)s2)cc1OC | -3% | nt | -1% | nt | nt
CC(=O)Nc1ccc(NC(=O)CCCn2nc(C)c3sc4ccccc4c3c2=O)cc1 | 19% | nt | -3% | nt | nt
CCn1cc(S(=O)(=O)c2ccc(Cl)cc2)c(=O)c2cc(F)c(N3CCOCC3)cc21 | 14% | nt | -2% | nt | nt
O=c1/c(=C/c2ccco2)sc2n1CN(c1cccc(Br)c1)CN=2 | -3% | -50% | 25µM* | -21% | 15%
O=C(CN1CCN(Cc2ccc(F)cc2)C1=O)NCc1ccccc1Cl | -2% | nt | 0% | nt | nt
CCC(=O)Nc1nnc2n1CCS2 | -7% | nt | 0% | nt | nt
Cc1nn(-c2nc3ccccc3[nH]2)c(=O)c2ccccc12 | ? | -20%[11.4 µM] | 3% | -1% | 6.3µM*
CCOc1ccc(C(=O)NCc2ccc3c(c2)CCN3C(=O)c2ccc(Cl)cc2)cc1 | 7% | nt | 10% | nt | nt
CCOC(=O)N1CCN(S(=O)(=O)c2cc([N+](=O)[O-])ccc2C)CC1 | -2% | 8% | nt | 0% | -1%
SMILES | AmpC detergent | AmpC no deterg | Sm TGR block | AMA1 RON2 block | RE007 growth inh
C(C#CCCCCCCCCC[n+]1ccccc1)#CCCCCCCCCC[n+]1ccccc1 | -7% | 199% | 40µM* | -16% | 7.9µM*
COc1nc(OC)nc(Oc2ccc(Cl)cc2[N+](=O)[O-])n1 | ? | -6% | 21% | -6% | 2%
COc1cccc(CNC(=O)C(=O)NCC(c2ccco2)S(=O)(=O)c2cccs2)c1 (centres undefined) | 0% | nt | 4µM* | nt | nt
O=C(Nc1ccnn1C1CCN(Cc2cccnc2)CC1)c1ccccc1Cl | 3% | -8% | 0% | 5% | -7%
O=C(/C=C/c1ccco1)NC(=S)Nc1ccccn1 | 2% | -32% | 8.9µM* | 80% | -25%
COc1cccc(NC(=O)CSc2ccc(-c3ccco3)nn2)c1 | 11% | -31% | 40µM* | -8% | -24%
COc1ccc(NC(=S)Nc2cccc([N+](=O)[O-])c2)cc1 | -10% | -30% | 20µM* | 6% | 3%
Oc1ccc(NCc2cccc(OCc3ccc(F)cc3)c2)cc1 | 2% | -56% | 28µM* | 31% | -25%
C/C=C1/C[N+]2(C)CCC34C(=C(C=O)[C@H]1C[C@@H]32)Nc1ccccc14 (some centres undefined) | ? | -21% | 28µM* | -9% | -5%[18.4 µM]
O=C1/C(=C/c2ccncc2)SC(=S)N1Nc1ccccc1 | 7% | -32% | 3.2µM* | 24% | 26%
CCn1nc(C)cc1C(=O)Sc1cccc(Br)c1 | 5% | -4% | 5.6µM* | 6% | -8%
O=C(O)C(c1ccccc1)N1C(=O)/C(=C\c2ccc(-c3ccc(Br)cc3)o2)SC1=S (centres undefined) | ? | 4% | ? | -6% | nt
O=C(NC1CCCC1)c1ccc2nc[nH]c2c1 | 1% | -8% | 8% | 3% | 3%
Cc1cc(Nc2ccccc2)n(-c2nc3ccccc3[nH]2)n1 | -9% | ? | 2% | -11% | 35µM*
COc1ccc(C2C=C(c3ccccc3)Nc3nc(NC(=O)/C=C/c4ccc(Cl)cc4)nn32)cc1 (centres undefined) | 11% | nt | -3% | nt | nt
O=C(O)CCN1CC2([N+](=O)[O-])C=CC(=O)C([N+](=O)[O-])(C1)C2CC(=O)c1ccccc1 (centres undefined) | -3% | -18% | 18µM* | 18% | 7%
Cc1oc(CC(C)C)cc1C(=O)Nc1cccc2ccccc12 | 4% | -33% | 1% | -12% | 15%
COc1ccc(-c2nn(C)c3sc(C(=O)N4CCN(c5cccc(C)c5C)CC4)cc23)cc1OC | -1% | nt | 25µM* | nt | nt
O=C(CCNc1ccc(Cl)cc1)c1cccs1 | ? | -27% | 16µM* | 6%[11.6 µM] | ?
O=C(C#Cc1ccccc1)c1ccccc1 | nt | nt | nt | 21% | ?
CN(Cc1ccccc1)C(=O)c1ccc(Nc2nc(C(N)Cc3ccc(C(F)(F)F)cc3)cs2)nc1 (centres undefined) | nt | nt | nt | 69% | 36%
Cc1ccc(-n2nc(-c3ccco3)cc2C(=O)O)cc1 | -9% | -35% | 25µM* | -8% | 2%
CCCNS(=O)(=O)c1cc(-c2nnc3c4ccccc4c(C)nn23)ccc1OC | 18% | nt | -2% | nt | nt

Compound activity: PubChem BioAssay, National Center for Advancing Translational Sciences (NCATS)
